# Test results taken from the supplement of paper PMC3545927.
# Some of the results follow. The true hit rate is not given.
# Target: furin, P09958
# Assay: furin cleavage Z-score vs untreated control; higher = more cleavage, active = 3.5 or more, inactive = 1 or less, 8 variable residues between constant flanks
# How it was run: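 The cleavage Z-score is the log read count relative to furin-free reactions, lowess-adjusted and scaled by median absolute deviation. Counts came from sequencing DNA released from bead-bound 8-mer peptide–cDNA fusions after digestion with purified furin for 7.5, 15 or 30 min.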
# 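Further: purified furin at 1:10 enzyme:substrate in 50 mM HEPES pH 7.5.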
# Chain of furin, P09958 (P09958 whole entry): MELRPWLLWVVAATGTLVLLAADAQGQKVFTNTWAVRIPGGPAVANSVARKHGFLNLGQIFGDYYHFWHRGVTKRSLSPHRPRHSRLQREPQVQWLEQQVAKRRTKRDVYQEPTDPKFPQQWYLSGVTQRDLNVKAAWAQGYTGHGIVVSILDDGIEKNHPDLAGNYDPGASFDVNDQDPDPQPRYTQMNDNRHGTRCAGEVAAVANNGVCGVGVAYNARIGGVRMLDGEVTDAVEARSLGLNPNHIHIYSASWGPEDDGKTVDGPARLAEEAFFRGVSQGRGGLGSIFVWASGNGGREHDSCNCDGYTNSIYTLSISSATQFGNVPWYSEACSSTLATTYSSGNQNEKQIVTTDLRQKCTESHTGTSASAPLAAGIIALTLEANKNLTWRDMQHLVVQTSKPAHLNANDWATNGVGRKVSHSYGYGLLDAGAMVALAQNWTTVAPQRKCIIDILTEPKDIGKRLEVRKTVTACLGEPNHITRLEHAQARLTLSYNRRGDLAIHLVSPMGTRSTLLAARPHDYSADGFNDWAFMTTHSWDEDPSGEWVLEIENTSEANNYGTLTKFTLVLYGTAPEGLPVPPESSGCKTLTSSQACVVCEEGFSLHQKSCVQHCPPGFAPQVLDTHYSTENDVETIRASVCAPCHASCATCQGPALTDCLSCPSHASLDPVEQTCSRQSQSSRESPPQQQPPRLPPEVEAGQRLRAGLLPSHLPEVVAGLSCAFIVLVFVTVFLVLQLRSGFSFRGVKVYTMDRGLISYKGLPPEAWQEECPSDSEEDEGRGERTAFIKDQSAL
Sequence,furin cleavage Z-score (7.5 min),furin cleavage Z-score (15 min),furin cleavage Z-score (30 min)
CASTGFTKVCAGNASASA [HC439],0.727 (inactive),-0.241 (inactive),0.58 (inactive)
CAPISYANGSAGNASASA [HC396],0.358 (inactive),-0.237 (inactive),0.768 (inactive)
CACEECSQHLAGNASASA [HC1680],-0.324 (inactive),-2.23 (inactive),-0.379 (inactive)
CARDARRLKEAGNASASA [FS-2900],0.375 (inactive),-1.38 (inactive),-0.471 (inactive)
CALNRRRRREAGNASASA [FS-355],12.7 (active),12.9 (active),8.21 (active)
CAVFARHLREAGNASASA [FS-921],5.03 (active),6.28 (active),4.54 (active)
CARFYRSRKKAGNASASA [FS-1707],0.676 (inactive),1.31,0.114 (inactive)
CALHGRRRREAGNASASA [FS-456],12.8 (active),11.9 (active),10.7 (active)
CAVSAEEYVEAGNASASA [HC1203],-1.9 (inactive),0.0508 (inactive),0.782 (inactive)
CARRNRRRREAGNASASA [FS-494],12 (active),13.6 (active),9.7 (active)
CACCTTPCSGAGNASASA [HC1960],-1.19 (inactive),-0.424 (inactive),-0.858 (inactive)
CAWCLWWLQYAGNASASA [HC581],-0.105 (inactive),-0.224 (inactive),-0.828 (inactive)
CAWFGCTWMNAGNASASA [HC435],-0.725 (inactive),1.68,1.37
CATDFDQGWGAGNASASA [HC392],-0.591 (inactive),-2.3 (inactive),-1.94 (inactive)
CAGGGRTRREAGNASASA [FS-427],3.88 (active),3.57 (active),2.42
CAEGGRRRREAGNASASA [FS-1318],4.58 (active),3.64 (active),2.94
CAMSGEVPSTAGNASASA [HC1095],-0.208 (inactive),-0.846 (inactive),0.503 (inactive)
CAMSGRRLREAGNASASA [FS-1468],3.25,3.96 (active),3.6 (active)
CAGGGGGGGGAGNASASA [NE1],1.03,0.409 (inactive),1.54
CAPPLEGEPGAGNASASA [HC1355],0.988 (inactive),0.95 (inactive),0.522 (inactive)
CAGKSLKKRSAGNASASA [FS-1198],10.8 (active),8.86 (active),8.35 (active)
CAGKSVKKRSAGNASASA [FS-161],8.72 (active),12 (active),9.51 (active)
CAPEKGGRKPAGNASASA [HC1445],0.667 (inactive),-1.91 (inactive),-0.0787 (inactive)

Sequence,furin cleavage Z-score (7.5 min),furin cleavage Z-score (15 min),furin cleavage Z-score (30 min)
CATCRNMWSGAGNASASA [HC1186],1.45,1.34,0.472 (inactive)
CAIVVTSTWVAGNASASA [HC2144],0.282 (inactive),-0.196 (inactive),0.858 (inactive)
CAHLVRKKRKAGNASASA [FS-1339],10.2 (active),11.5 (active),10.3 (active)
CASGSKKKRKAGNASASA [FS-1278],-1.57 (inactive),0.447 (inactive),0.492 (inactive)
CALLVRKKRKAGNASASA [FS-824],9.19 (active),10.5 (active),8.06 (active)
CAIFWRKKRKAGNASASA [FS-337],4.37 (active),3.52 (active),5.53 (active)
CAATCTANHDAGNASASA [HC1267],-0.592 (inactive),0.126 (inactive),0.634 (inactive)
CAAVMGSSYGAGNASASA [HC1463],-0.652 (inactive),0.469 (inactive),-0.776 (inactive)
CALVFFCFAWAGNASASA [HC545],-0.625 (inactive),-0.493 (inactive),-2.31 (inactive)
CAKNNRGRRQAGNASASA [FS-1018],8.48 (active),8.87 (active),9.25 (active)
CAATVCARAQAGNASASA [HC956],-0.452 (inactive),0.685 (inactive),-0.234 (inactive)
CAKYNRGRRKAGNASASA [FS-1598],-1.68 (inactive),1.26,2.34
CARNTNRRPQAGNASASA [HC167],0.367 (inactive),0.97 (inactive),-0.345 (inactive)
CAAKRRFRRQAGNASASA [FS-521],11.3 (active),11.5 (active),9.92 (active)
CAKSNRFRRQAGNASASA [FS-453],9.35 (active),7.39 (active),5.76 (active)
CAAKRRTRRQAGNASASA [FS-1443],9.31 (active),8.38 (active),7.06 (active)
CAKNEVFCVQAGNASASA [HC1441],-0.977 (inactive),-0.752 (inactive),-0.637 (inactive)
CAERTTPCSGAGNASASA [HC1973],-0.657 (inactive),0.759 (inactive),0.0382 (inactive)
CAVVCCFMSYAGNASASA [HC106],0.2 (inactive),-0.139 (inactive),-1.5 (inactive)
CAMEEWSQHLAGNASASA [HC7],-0.124 (inactive),0.451 (inactive),0.398 (inactive)
CAGKRRFRRQAGNASASA [FS-783],8.34 (active),7.16 (active),6.56 (active)
CAKARRFVEQAGNASASA [FS-2121],-0.772 (inactive),0.447 (inactive),-0.0659 (inactive)
CAGMLRQRRPAGNASASA [FS-1001],-1.01 (inactive),-1.53 (inactive),-1.03 (inactive)
